The list is not random: actives were taken first. Their share in the collection is about 4.6%.
PNC inhibitor: perinucleolar compartment assembly inhibition; PC3M PTB-GFP, PNC prevalence imaging, 16 h; stronger effect = lower value; activity change (PNC), negative = inhibition, % at 10 µM; 3.1% of 140,000 active; AID 2417;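 active means readout at or below -70, meaning at least 70% loss of cells showing the perinucleolar compartment, a nuclear body marking cancer cells; inconclusive means readout between -30 and a set limit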
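Compounds are pinned in duplicate onto adhered PC3M cells stably expressing GFP-tagged PTB and incubated 16 h at 37 C. Cells are then fixed, nuclei stained with Hoechst, and PNC-positive cells counted.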
Tau fibril ThT: blocks human tau fibril formation measured by thioflavin T. P10636. recombinant tau K18 P301L, heparin-induced fibrillization, ThT fluorescence. Potency, µM (top dose mostly 57.4 µM), usual class: inhibitors. 2.1% of 270,000 active; further: nearly all actives have a fitted effect of over 55% in size
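ThT emission at 510 nm, taken 1 hr after adding 30 uM dye, quantifies aggregates formed when 20 uM heparin acts on human tau K18 P301L for 6 hr at 37 C.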
Tau fluor counter: counter-screen for tau fibril formation inhibitors. Potency, µM (titrated, usually from 57.7 µM). tau K18 P301L Alexa594 fluorescence, heparin fibrillization. 0.93% of 280,000 active. AID 1463; further: nearly all actives have a fitted effect of over 55% in size
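Human tau K18 P301L (15 uM unlabeled, 0.24 uM Alexa 594-labeled) in 100 mM sodium acetate pH 7 with 20 uM heparin, 6 hr at 37 C. ThT 30 uM added, 1 hr ambient; Alexa 594 FP and total fluorescence read at 555/632 nm.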
TR SRC2 fluor cs: alters Texas Red total fluorescence, flagging assay interference; Potency, µM (doses to about 106 µM); TRb/SRC2 Texas Red total fluorescence interference; 0.29% of 280,000 active; AID 1479; active means well fitted curve in either direction with a large enough effect; inconclusive means small, poorly fitted or top-dose-only effect
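Flags fluorescent or light-absorbing compounds by total fluorescence, S + 2P, at 555 nm excitation and 632 nm emission. Mixture: 20 nM Texas Red SRC2 peptide, 0.6 uM human TRb LBD, 1 uM T3, 5% DMSO; compound exposure 5 h at ambient temperature.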
TRb SRC2 PPI: disrupts binding of human TR beta to SRC2; 0.065% of 280,000 active; Potency, µM (doses to about 106 µM), actives largely listed as inhibitors; AID 1469; TRbeta-SRC2 peptide binding, fluorescence polarization; receptor liganded with 1 µM T3; further: nearly all actives have a fitted effect of over 50% in size
Target sequence (P10828 whole entry, looked up): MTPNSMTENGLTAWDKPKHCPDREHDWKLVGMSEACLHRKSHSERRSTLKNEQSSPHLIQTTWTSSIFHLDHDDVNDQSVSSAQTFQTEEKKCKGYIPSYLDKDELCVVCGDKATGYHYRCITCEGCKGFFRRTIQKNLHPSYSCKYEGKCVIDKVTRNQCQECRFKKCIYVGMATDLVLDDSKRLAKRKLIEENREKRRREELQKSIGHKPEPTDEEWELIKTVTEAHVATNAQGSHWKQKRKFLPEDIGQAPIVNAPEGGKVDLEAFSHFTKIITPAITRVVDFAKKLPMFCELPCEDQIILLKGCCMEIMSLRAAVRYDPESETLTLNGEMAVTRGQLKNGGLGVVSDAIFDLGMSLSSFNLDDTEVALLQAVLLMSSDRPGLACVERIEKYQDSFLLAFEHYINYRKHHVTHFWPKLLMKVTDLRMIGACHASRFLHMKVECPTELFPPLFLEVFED
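Each compound concentration gave % activity, normalized to unbound and bound Texas Red SRC2 controls, from polarization read after 5 hr ambient incubation with T3-loaded human TRb LBD.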
Tau fibril FP: inhibitors of human tau fibril formation. K18 P301L tau heparin fibrillization, Alexa594 FP, 6 h. P10636. Potency, µM (titrated, usually from 57.7 µM), usual class: inhibitors. 0.39% of 280,000 active; further: nearly all actives have a fitted effect of over 55% in size
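Heparin (20 uM) drove fibril formation of recombinant tau K18 P301L, 15 uM unlabeled with 0.24 uM Alexa 594 label, for 6 hr at 37 C in 100 mM sodium acetate pH 7. Fluorescence polarization (555/632 nm) read 1 hr after 30 uM ThT.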
Of the large screens only hits and unclear results are named; the others gave an inactive call; [ ] = remark or other dose. Unless noted, the call rests on the fitted dose curve; in most records, active means well fitted curve in the direction sought with a large enough effect; inconclusive means small, poorly fitted or top-dose-only effect, or another doubt; inactive means no such curve, though single readings can be large; an effect the other way counts as inactive or inconclusive.

COc1cc2c(cc1NC(=O)C(C)NCc1ccccc1)oc1ccccc12 (stereo not given)	none
CC(C)n1nnnc1-c1cc(Cl)cc(Cl)c1	none
COc1ccc(CNC(=O)C2CCN(C(=O)N3CCOc4ccc(Cl)cc43)CC2)cc1	Tau fibril ThT inconclusive, TR SRC2 fluor cs inconclusive (no result: PNC inhibitor)
COc1cc2c(cc1NC(=O)CSCC(=O)O)oc1ccccc12	PNC inhibitor -127
COc1ccc(N2CC(C(=O)NCc3cccnc3)CC2=O)cc1 (stereo not given)	PNC inhibitor -98
CCC(C)n1c(SCc2c(F)cccc2Cl)nc2ccsc2c1=O (stereo not given)	none (no result: PNC inhibitor)
CCc1cccc2c(/C=N/NC(=O)c3cccc(S(=O)(=O)Nc4ccccc4Cl)c3)c[nH]c12	Tau fibril ThT 14µM, Tau fluor counter 11µM[quencher]
CCOc1ccc2[nH]c(=O)c(CN(CCO)Cc3nnnn3CCc3ccccc3)cc2c1	PNC inhibitor -85.1
CC1=C(C(=O)Nc2ccc(Cl)cc2)C(c2ccccc2)n2ncc(C(=O)Nc3ccccc3)c2N1 (stereo not given)	Tau fibril FP inconclusive (no result: PNC inhibitor)
Oc1ccc(-c2csc(-c3c[nH]c4ccccc34)n2)c(O)c1	Tau fibril ThT 6.3µM, Tau fluor counter 10µM[quencher], Tau fibril FP inconclusive
CCCN(C(=O)Cn1cnc2onc(-c3ccc(F)cc3)c2c1=O)c1cccc(Cl)c1	TR SRC2 fluor cs 178µM[quencher] (no result: PNC inhibitor)
COCc1cc(C)nc(OCC(=O)N/N=C/c2ccc(-c3cc([N+](=O)[O-])ccc3C)o2)c1C#N	Tau fluor counter inconclusive
O=[N+]([O-])c1ccc(/C=C2\CCC(C3=CCCC3)=C2N2CCOCC2)cc1	Tau fibril ThT 16µM, Tau fluor counter inconclusive, Tau fibril FP inconclusive
C=CCON/C(CCC)=C1\C(=O)C(C(=O)OC)C(C)(C)CC1=NC (stereo not given)	none (no result: PNC inhibitor)
CCC(CC)c1nnc(NC(=O)c2ccc(N3CCCCC3)c([N+](=O)[O-])c2)s1	PNC inhibitor inconclusive
C(=N\N1CCN(Cc2ccccc2)CC1)/c1cccnc1	PNC inhibitor -116
COc1ccc2nc(/C(C#N)=C\c3ccc(C(=O)O)cc3)[nH]c2c1	Tau fibril ThT inconclusive (no result: PNC inhibitor)
C(=N\Nc1nc2ccccc2[nH]1)/c1ccccc1	Tau fibril ThT inconclusive (no result: PNC inhibitor)
O=C(Nc1ccccc1)c1ccccc1OCc1cccc([N+](=O)[O-])c1	PNC inhibitor -99
NC(=O)C1CCN(c2ccc(S(=O)(=O)N3CCC(Cc4ccccc4)CC3)cn2)CC1	none (no result: PNC inhibitor)
Cc1cccc(NC(=O)CSc2nnc(-c3ccco3)c(-c3ccco3)n2)c1	Tau fibril ThT 14µM, Tau fluor counter inconclusive, Tau fibril FP inconclusive (no result: PNC inhibitor)
C/C(=N/NC(=O)c1cc(O)c(O)c(O)c1)c1ccc([N+](=O)[O-])cc1	Tau fibril ThT 3.5µM, Tau fluor counter inconclusive (no result: PNC inhibitor)
O=C(NCCCN1CCOCC1)C(=O)N/N=C/c1ccccc1	none
Cc1cccn2c(=O)c3cc(C(=O)NC(C)C)c(=N)n(Cc4ccncc4)c3nc12	none
CC1(C)CC(=O)C2=C(C1)N=C1c3ccccc3C(=O)C1C2c1ccc(Cl)cc1 (stereo not given)	Tau fibril ThT inconclusive, Tau fluor counter inconclusive
CCOC(=O)c1cn(-c2c(Cl)cccc2Cl)c2cc(Cl)c([N+](=O)[O-])cc2c1=O	Tau fibril ThT inconclusive
O=C(Nc1sc(-c2ccccc2)cc1C(=O)O)c1ccccc1	Tau fibril ThT 12.6µM, Tau fluor counter inconclusive (no result: PNC inhibitor)
Cc1ccc(NC(=S)c2nc3ccccc3[nH]2)cc1	Tau fibril ThT 7.9µM, Tau fluor counter inconclusive
CCN(CC)c1ccc(NC(=O)CCNC(=O)c2ccco2)cc1	Tau fibril ThT inconclusive
COC(=O)c1cccc(S(=O)(=O)N2CCC(NC(=O)Nc3cccc(F)c3)CC2)c1	PNC inhibitor -98
Cc1ccc(CNc2nc3nc(C)c(Cl)c(C)n3n2)cc1	none (no result: PNC inhibitor)
N#Cc1ccc(NC(=O)Nc2ccc(Cl)cc2)cc1	Tau fibril ThT inconclusive, Tau fluor counter inconclusive, Tau fibril FP inconclusive

Screening results from PubChem BioAssay.
